Several values for one entry are separate records, joined by “and”; a condition that tells them apart may be missing. Equal values may be shown once.

The target in one experiment is T1, Homeodomain-interacting protein kinase 4 (Homo sapiens) (UniProt Q8NE63).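 Note: values are mean percent inhibition of HIPK4 from the GSK PKIS kinase screen.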
T1 sequence (whole entry): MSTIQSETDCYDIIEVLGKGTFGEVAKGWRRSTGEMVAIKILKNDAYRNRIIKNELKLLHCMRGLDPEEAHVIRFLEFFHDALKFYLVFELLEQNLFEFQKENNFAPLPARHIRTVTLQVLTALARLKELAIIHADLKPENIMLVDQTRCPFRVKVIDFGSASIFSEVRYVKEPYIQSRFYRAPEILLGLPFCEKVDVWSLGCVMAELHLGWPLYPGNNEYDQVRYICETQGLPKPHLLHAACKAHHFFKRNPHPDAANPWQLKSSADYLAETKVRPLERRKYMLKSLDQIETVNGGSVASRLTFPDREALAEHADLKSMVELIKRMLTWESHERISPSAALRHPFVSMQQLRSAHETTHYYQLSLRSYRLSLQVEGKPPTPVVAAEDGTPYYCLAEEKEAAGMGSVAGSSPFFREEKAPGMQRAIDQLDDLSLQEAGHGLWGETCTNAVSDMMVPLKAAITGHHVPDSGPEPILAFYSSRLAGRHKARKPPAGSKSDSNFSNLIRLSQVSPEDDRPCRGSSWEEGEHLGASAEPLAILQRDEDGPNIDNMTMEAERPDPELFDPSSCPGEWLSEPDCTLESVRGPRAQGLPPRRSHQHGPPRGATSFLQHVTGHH
To be noted: at 1 µM.
`CNC(=O)c1ncccc1Nc1nc(Nc2cc3c(cc2OC)CCCN3C(=O)CN(C)C)nc2[nH]ccc12`: the inhibition was 13.5%.
For the compound `Cc1ccc(-c2cc3c(NC(=O)C4CC4)ncnc3o2)cc1`, the inhibition was 7.28%.
The same measure, in the same setting: with `CNC(=O)c1sc(-n2cnc3cc(OC)c(OC)cc32)cc1OCc1ccccc1C(F)(F)F` the figure was 7.08%; with `O=C(O[C@H]1CN[C@H](C#Cc2cc3ncnc(Nc4ccc5c(ccn5Cc5cc(F)ccc5F)c4)c3s2)C1)N1CCOCC1`, 2.6%; with `CN1CCN(Cc2ccc(-c3cc4ncnc(Nc5ccc(OCc6cccc(F)c6)c(Cl)c5)c4s3)o2)CC1`, 0.76% and 4.59%.
On to `CCn1c(-c2nonc2N)nc2cncc(C(=O)NCCNC)c21`, for which the inhibition stood at 3.11%.
Still for that read-out and setting: to `CCS(=O)(=O)c1ccc(OC)c(Nc2ncc(-c3cccc(F)c3)o2)c1` belongs 30%.
On the same count and under the same terms, to `COC(=O)Nc1nc2cc(Oc3ccc(NC(=O)Nc4ccccc4)cc3)ccc2[nH]1` belongs 2.22%; to `COc1c(C(N)=O)cc(-c2ccc(Cl)cc2)cc1-c1ccc(S(N)(=O)=O)cc1`, 1.94%.
Same read-out and setting: with `CC1(C)CC(n2cnc(-c3ccc(F)cc3)c2-c2ccnc(N)n2)CC(C)(C)N1` the figure was 1.62%; with `CCCNc1cccc(-n2ncc3c(N/N=C/c4ccncc4)ncnc32)c1`, 27.7%.
On to `CN(c1ccc(NC(=O)NCCN2CCOCC2)cc1)c1ccnc(Nc2ccc(CS(C)(=O)=O)cc2)n1`, for which the inhibition came to 31.9%.
Still for that read-out and setting: to `CCOc1ccc2c(-c3ccnc(Nc4cc(OC)cc(C(F)(F)F)c4)n3)cnn2n1` belongs 24.3%.
Still for that read-out and setting: with `COc1cccc(-n2ncc3c(N/N=C/c4ccc(C(=O)NCCN(C)C)cc4)ncnc32)c1` the figure was 75.8%; with `COc1ccc(-c2nn3ncccc3c2-c2ccnc(Nc3ccc(F)c(F)c3)n2)cc1`, 1.58%.
On to `Cc1c2ccc(N(C)c3ccnc(Nc4cccc(S(N)(=O)=O)c4)n3)cc2nn1C`, for which the inhibition was found to be 10.6%.
On the same count and under the same terms, with `N#Cc1cccc(Nc2ncc(-c3ccccc3)o2)c1` the figure was 36.4%.
Turning to `CC1=C(C(=O)Nc2ccc3[nH]ncc3c2)C(c2ccc(F)cc2)N=C(c2ccc(C(F)(F)F)nc2)N1` (configuration not stated), the inhibition worked out at 1.53%.
Turning to `NS(=O)(=O)c1ccc(N/N=C2\C(=O)Nc3cccc(CCc4ccncc4)c32)cc1`, the inhibition came out at 1.64%.
Still for that read-out and setting: with `O=C(O[C@H]1CN[C@H](C#Cc2cc3ncnc(Nc4ccc5c(cnn5Cc5ccccc5)c4)c3s2)C1)N1CCOCC1` the figure was -0.32%.
Same read-out and setting: with `CS(=O)(=O)Nc1ccc(-c2cc(-c3ccccc3)cc(C(N)=O)c2N)cc1` the figure was 2.28%.
In the case of `FC(F)(F)CNc1nccc(-c2cnn3ncccc23)n1`, the inhibition is 3.01%.
On the same count and under the same terms, to `CS(=O)(=O)CCNCc1ccc(-c2ccc3ncnc(Nc4ccc(OCc5ccccc5)cc4)c3c2)o1` belongs 4.91%; to `CN(C)CCNC(=O)Nc1ccc(N(C)c2ccnc(Nc3ccc(CS(C)(=O)=O)cc3)n2)cc1`, 3.28%; to `NC(=O)c1ccc2c(-c3ccnc(NCCCO)n3)c(-c3ccc(F)cc3)nn2c1`, 7.94%.
Still for that read-out and setting: with `c1ccc(-c2n[nH]cc2-c2ccnc(-c3ccc(OCCn4ccnc4)cc3)c2)nc1` the figure was 2.03%.
Same read-out and setting: to `c1cnn2ncc(-c3ccnc(NCCCN4CCOCC4)n3)c2c1` belongs 3.35%.
Take `CN1CCC(n2cnc(-c3ccc(F)cc3)c2-c2ccnc(NCCO)n2)CC1`: the inhibition is 4.16%.
The same measure, in the same setting: to `COc1cc(N2CCN(C(C)C)CC2)ccc1Nc1nc(Nc2cccc3ncccc23)c2cc[nH]c2n1` belongs 6.13%; to `COc1ccc(Nc2ncc(-c3ccccc3)o2)cc1OC`, 22.6%.
As for `CC1=C(C(=O)Nc2ccc3[nH]nc(C)c3c2)C(c2ccc(C(F)(F)F)cc2)CC(=O)N1` (configuration not stated), the inhibition was determined as 7.18%.

In a further experiment the target is Mitogen-activated protein kinase 9 (Homo sapiens) (UniProt P45984). The following applies: at 0.1 µM.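 Note: values are mean inhibition of JNK2.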
Mitogen-activated protein kinase 9 (Homo sapiens), sequence (P45984 whole entry, looked up): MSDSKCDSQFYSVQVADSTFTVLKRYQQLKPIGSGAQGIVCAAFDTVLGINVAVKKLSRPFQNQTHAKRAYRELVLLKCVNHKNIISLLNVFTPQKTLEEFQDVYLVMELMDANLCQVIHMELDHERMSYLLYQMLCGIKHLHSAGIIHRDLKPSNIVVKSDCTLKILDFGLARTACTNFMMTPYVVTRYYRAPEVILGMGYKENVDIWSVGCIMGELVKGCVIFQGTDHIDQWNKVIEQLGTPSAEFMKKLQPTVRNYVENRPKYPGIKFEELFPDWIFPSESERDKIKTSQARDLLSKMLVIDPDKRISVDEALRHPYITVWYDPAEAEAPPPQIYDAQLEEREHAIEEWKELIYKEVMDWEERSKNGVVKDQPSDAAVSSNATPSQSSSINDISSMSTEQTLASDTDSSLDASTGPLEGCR
Regarding `CNC(=O)c1ncccc1Nc1nc(Nc2cc3c(cc2OC)CCCN3C(=O)CN(C)C)nc2[nH]ccc12`, the inhibition came out at 3.07%.
The same measure, in the same setting: with `Cc1ccc(-c2cc3c(NC(=O)C4CC4)ncnc3o2)cc1` the figure was 0.97%.
The same measure, in the same setting: with `CNC(=O)c1sc(-n2cnc3cc(OC)c(OC)cc32)cc1OCc1ccccc1C(F)(F)F` the figure was 2.65%.
On the same count and under the same terms, to `O=C(O[C@H]1CN[C@H](C#Cc2cc3ncnc(Nc4ccc5c(ccn5Cc5cc(F)ccc5F)c4)c3s2)C1)N1CCOCC1` belongs 5.66%; to `CN1CCN(Cc2ccc(-c3cc4ncnc(Nc5ccc(OCc6cccc(F)c6)c(Cl)c5)c4s3)o2)CC1`, 0.58% and 7.12%.
Turning to `CCn1c(-c2nonc2N)nc2cncc(C(=O)NCCNC)c21`, the inhibition is 4.59%.
On the same count and under the same terms, to `CCS(=O)(=O)c1ccc(OC)c(Nc2ncc(-c3cccc(F)c3)o2)c1` belongs 7.66%; to `COC(=O)Nc1nc2cc(Oc3ccc(NC(=O)Nc4ccccc4)cc3)ccc2[nH]1`, 3.28%.
The same measure, in the same setting: to `COc1c(C(N)=O)cc(-c2ccc(Cl)cc2)cc1-c1ccc(S(N)(=O)=O)cc1` belongs 3.46%; to `CC1(C)CC(n2cnc(-c3ccc(F)cc3)c2-c2ccnc(N)n2)CC(C)(C)N1`, -1.22%; to `CCCNc1cccc(-n2ncc3c(N/N=C/c4ccncc4)ncnc32)c1`, -0.25%.
Still for that read-out and setting: with `CN(c1ccc(NC(=O)NCCN2CCOCC2)cc1)c1ccnc(Nc2ccc(CS(C)(=O)=O)cc2)n1` the figure was 1.5%; with `CCOc1ccc2c(-c3ccnc(Nc4cc(OC)cc(C(F)(F)F)c4)n3)cnn2n1`, 1.36%; with `COc1cccc(-n2ncc3c(N/N=C/c4ccc(C(=O)NCCN(C)C)cc4)ncnc32)c1`, 2.47%.
`COc1ccc(-c2nn3ncccc3c2-c2ccnc(Nc3ccc(F)c(F)c3)n2)cc1`: the inhibition was 7.25%.
Same read-out and setting: with `Cc1c2ccc(N(C)c3ccnc(Nc4cccc(S(N)(=O)=O)c4)n3)cc2nn1C` the figure was 3.51%; with `N#Cc1cccc(Nc2ncc(-c3ccccc3)o2)c1`, 1.32%; with `CC1=C(C(=O)Nc2ccc3[nH]ncc3c2)C(c2ccc(F)cc2)N=C(c2ccc(C(F)(F)F)nc2)N1` (configuration not stated), 1.61%.
The same measure, in the same setting: with `NS(=O)(=O)c1ccc(N/N=C2\C(=O)Nc3cccc(CCc4ccncc4)c32)cc1` the figure was -0.3%; with `O=C(O[C@H]1CN[C@H](C#Cc2cc3ncnc(Nc4ccc5c(cnn5Cc5ccccc5)c4)c3s2)C1)N1CCOCC1`, 0.01%; with `CS(=O)(=O)Nc1ccc(-c2cc(-c3ccccc3)cc(C(N)=O)c2N)cc1`, 0.94%.
Turning to `FC(F)(F)CNc1nccc(-c2cnn3ncccc23)n1`, the inhibition was 2.29%.
The same measure, in the same setting: with `CS(=O)(=O)CCNCc1ccc(-c2ccc3ncnc(Nc4ccc(OCc5ccccc5)cc4)c3c2)o1` the figure was 2.23%; with `CN(C)CCNC(=O)Nc1ccc(N(C)c2ccnc(Nc3ccc(CS(C)(=O)=O)cc3)n2)cc1`, 4.37%.
On the same count and under the same terms, with `NC(=O)c1ccc2c(-c3ccnc(NCCCO)n3)c(-c3ccc(F)cc3)nn2c1` the figure was 38%; with `c1ccc(-c2n[nH]cc2-c2ccnc(-c3ccc(OCCn4ccnc4)cc3)c2)nc1`, 2.7%; with `c1cnn2ncc(-c3ccnc(NCCCN4CCOCC4)n3)c2c1`, 3.34%.
With `CN1CCC(n2cnc(-c3ccc(F)cc3)c2-c2ccnc(NCCO)n2)CC1`, the inhibition stood at 8.58%.
As to `COc1cc(N2CCN(C(C)C)CC2)ccc1Nc1nc(Nc2cccc3ncccc23)c2cc[nH]c2n1`, the inhibition amounted to 0.17%.
Still for that read-out and setting: with `COc1ccc(Nc2ncc(-c3ccccc3)o2)cc1OC` the figure was 2.69%; with `CC1=C(C(=O)Nc2ccc3[nH]nc(C)c3c2)C(c2ccc(C(F)(F)F)cc2)CC(=O)N1` (configuration not stated), 2.4%.

What is called inhibition is the drop in the measured response relative to a control, in per cent.

Values taken from ChEMBL document CHEMBL1961873, “Compounds: GSK PKIS; Assays: Nanosyn kinase panel” (2012).
